We go through 39 compounds from PubChem BioAssay (NCATS).

Inconclusive results are not listed. Calls of active or inactive are those of the source. Calls follow the shape of the full dose curve.

Sequence of Peroxisome proliferator-activated receptor delta (Homo sapiens) (Q03181 whole entry, looked up): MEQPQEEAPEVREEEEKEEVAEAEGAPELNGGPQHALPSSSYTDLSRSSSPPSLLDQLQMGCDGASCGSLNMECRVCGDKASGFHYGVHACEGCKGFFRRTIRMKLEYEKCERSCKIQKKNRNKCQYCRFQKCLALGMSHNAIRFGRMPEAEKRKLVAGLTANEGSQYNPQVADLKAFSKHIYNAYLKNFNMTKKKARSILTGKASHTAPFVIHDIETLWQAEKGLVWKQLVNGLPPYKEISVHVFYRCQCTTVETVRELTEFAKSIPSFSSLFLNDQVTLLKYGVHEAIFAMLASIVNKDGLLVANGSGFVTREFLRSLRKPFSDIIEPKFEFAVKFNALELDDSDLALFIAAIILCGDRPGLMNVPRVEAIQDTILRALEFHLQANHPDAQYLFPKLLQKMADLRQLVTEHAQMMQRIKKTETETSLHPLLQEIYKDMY

In this test the target is Peroxisome proliferator-activated receptor delta (Homo sapiens) (UniProt Q03181). Description: qHTS assay for small molecule agonists of peroxisome proliferator-activated receptor delta signaling (AID 588534). Particulars: HEK293T PPARdelta-UAS-bla, beta-lactamase ratio, 18 h; series mostly up to 76.7 µM. An outline of the steps:
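EC50 and efficacy values derive from Hill fits of a concentration series in a beta-lactamase reporter cell assay. Exposure is 18 hrs at 37 C, with CCF4 fluorescence as the readout.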
(Quantitative high-throughput screening tests each substance at several concentrations.)
Consider `C/C(C=O)=C/c1ccccc1`, for which the outcome was inactive.

Take `CC(C)CCCCOC(=O)c1ccccc1C(=O)OCCCCC(C)C`: the outcome was inactive. To `CC(C)N(C)C` belongs “inactive”; to `CCC(C)O` (centres undefined), “inactive”; to `O=Cc1ccc(Cl)cc1`, “inactive”.

On to `C=C(C)C(=O)OCC[N+](C)(C)C`, for which the outcome was inactive. To `CCOC(=O)OCC` belongs “inactive”. On to `CC(=O)c1ccccc1[N+](=O)[O-]`, for which the result was inactive. In the case of `Cc1cccc2cccnc12` it was “inactive”; in that of `O=C(O)c1cccc([N+](=O)[O-])c1`, “inactive”; in that of `COC(C)=O`, “inactive”.

`COC(=O)CSc1cc(N=c2sc(=O)n3n2CCCC3)c(F)cc1Cl`: the result was inactive. As for `C=CCOC(=O)COCCC(C)C`, the result was inactive. In the case of `CCCCCCCCC(=O)O` it was “inactive”; in that of `O=Cc1ccc(Cl)c(Cl)c1`, “inactive”; in that of `Cc1ccc2ncccc2c1`, “inactive”. As to `CCOC(=O)COc1cc(-n2ncc(C(F)(F)F)c(C)c2=O)c(F)cc1Cl`, the outcome was inactive. To `COC(=O)C(C)Oc1ccc(Oc2ncc(C(F)(F)F)cc2Cl)cc1` (centres undefined) belongs “inactive”; to `Cc1cccc(Br)c1`, “inactive”. To `COC(=O)c1ccccc1` belongs “inactive”; to `COCCO`, “inactive”; to `Cc1cccc([N+](=O)[O-])c1C`, “inactive”. In the case of `FC(F)(F)c1cccc(Cl)c1` it was “inactive”; in that of `CCCCC(CC)COC(C)=O` (centres undefined), “inactive”.

`CCC(C)c1ccccc1O` (centres undefined): the outcome was inactive. To `Cc1ccc([N+](=O)[O-])c(N)c1` belongs “inactive”; to `Clc1nc2ccccc2nc1Cl`, “inactive”. In the case of `CCCCOCCOCCOC(C)=O` it was “inactive”; in that of `CN=C(N)NCC1CCOC1` (centres undefined), “inactive”; in that of `CCC(O)OCCCOC` (centres undefined), “inactive”. In the case of `C=CC(=O)OCCOc1ccccc1` it was “inactive”.

Consider `CC1(C)C(=O)NC(=O)N1CO`, for which the result was inactive.

On to `OC1CCCCCCCCCCC1`, for which the result was inactive.

Turning to `c1ccc2n[nH]nc2c1`, the outcome was inactive. In the case of `O=[N+]([O-])c1ccc2c(c1)Cc1ccccc1-2` it was “inactive”; in that of `O=CC(=O)c1ccccc1`, “inactive”. For `CCCCCCC(C)OC(=O)COc1nc(F)c(Cl)c(N)c1Cl` (centres undefined), the outcome was inactive. Consider `CCCCC(CC)COP(=O)(O)OCC(CC)CCCC` (centres undefined), for which the result was inactive. As to `CCCC/C=C\CCCCCCCCO`, the result was inactive.
